Among all 5,500 compounds or so, about 2,000 (36%) were called active. About 18% were inconclusive and are not listed. Rule as the data show it: active = normalized growth mostly below about 0.91 (no sharp cut-off); inconclusive = no clear call, values can overlap the other calls; inactive = mostly above about 0.92. Some of the results follow.
Experiment: chemical genetic growth profiling, strain panel (AID 1159580);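 also: tested at 20 µM; growth read once vehicle control cultures reached saturation at 30 °C; 1 = growth at the plate median or of vehicle wells; lower values mean less growth of the strain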
Settings: S. cerevisiae deletion strains, growth OD
[1] = locus YAL040C, strain CLN3, active compounds read low
[2] = locus YCL061C, strain MRC1 (second series), active compounds read low
[3] = locus YDR363W, strain ESC2, active compounds read low
[4] = locus YER002W, strain NOP16, active compounds read low
[5] = locus YNL153C, strain GIM3, active compounds read low
[6] = locus YNL175C, strain NOP13, active compounds read low
[7] = locus YNL197C, strain WHI3, active compounds read low
[8] = locus YNL224C, strain SQS1, active compounds read low
[9] = locus YOR083W, strain WHI5 (second series), active compounds read low

Measured: normalized growth

N[C@@H](Cc1cnc[nH]1)C(=O)O
inactive: locus YAL013W, strain DEP1, active compounds read low 0.963 | [1] 0.939 | [2] 0.987 | [3] 0.979 | [4] 0.991 | locus YMR307W, strain GAS1, active compounds read low 0.986 | locus YNL128W, strain TEP1, active compounds read low 0.978 | [5] 1.01 | [6] 0.989 | [7] 0.988 | [8] 0.996 | [9] 1.03

O=Nc1c(-c2c(O)[nH]c3ccccc23)[nH]c2ccccc12
inactive: [2] 0.997 | [3] 0.976 | locus YGR078C, strain PAC10, active compounds read low 0.985 | locus YJR075W, strain HOC1, active compounds read low 1.01 | [5] 1 | [8] 0.951
active: [1] 0.529 | [4] 0.587 | [6] 0.676 | [7] 0.869 | [9] 0.46

Source: PubChem BioAssay AID1159580 (chemical genetic matrix, 2015)
